Results reported in PubChem BioAssay (EPA / NIEHS).
Records with an inconclusive call do not appear. Activity calls are given as the source filed them. How the source made its calls: active means hit-call score of the fitted dose curve at least 0.9, where 1 is the maximum; inconclusive means response in the unintended direction; inactive means score below 0.9.

Key:
[1] = target: guinea pig Bradykinin Receptor B2 (BK2), BDKRB2 (gene 100135486) (UniProt O70526); experiment: NVS_GPCR_gBK2: NovaScreen (NVS) G Protein-Coupled Receptor Assay for guinea pig Bradykinin Receptor B2 (BK2) (AID 2283292)
Chain of guinea pig Bradykinin Receptor B2 (BK2), BDKRB2 (gene 100135486) (O70526 whole entry, looked up): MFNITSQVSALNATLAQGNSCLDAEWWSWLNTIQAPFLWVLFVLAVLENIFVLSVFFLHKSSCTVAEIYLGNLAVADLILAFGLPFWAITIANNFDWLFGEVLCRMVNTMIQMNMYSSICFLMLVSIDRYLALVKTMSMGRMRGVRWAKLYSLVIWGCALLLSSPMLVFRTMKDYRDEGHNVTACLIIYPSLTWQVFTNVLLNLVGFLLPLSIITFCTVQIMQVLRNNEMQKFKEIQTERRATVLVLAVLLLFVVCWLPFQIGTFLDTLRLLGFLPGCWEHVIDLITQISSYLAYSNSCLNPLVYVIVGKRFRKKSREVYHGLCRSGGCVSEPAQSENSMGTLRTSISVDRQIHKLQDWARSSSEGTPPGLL
Summary of the method: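 Radioligand displacement on guinea pig ileum membranes for 1 h, read by filter-based scintillation counting; loss of signal relative to DMSO. Compounds were screened in duplicate at 25 uM, and those passing the threshold were retested in concentration-response up to 50 uM.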

[2] = target: rat Adrenergic, Alpha 1A Receptor (Adra1A), Adra1a (gene 29412) (UniProt P43140); experiment: NVS_GPCR_rAdra1A: NovaScreen (NVS) G Protein-Coupled Receptor Assay for rat Adrenergic, Alpha 1A Receptor (Adra1A) (AID 2283296)
Chain of rat Adrenergic, Alpha 1A Receptor (Adra1A), Adra1a (gene 29412) (P43140 whole entry, looked up): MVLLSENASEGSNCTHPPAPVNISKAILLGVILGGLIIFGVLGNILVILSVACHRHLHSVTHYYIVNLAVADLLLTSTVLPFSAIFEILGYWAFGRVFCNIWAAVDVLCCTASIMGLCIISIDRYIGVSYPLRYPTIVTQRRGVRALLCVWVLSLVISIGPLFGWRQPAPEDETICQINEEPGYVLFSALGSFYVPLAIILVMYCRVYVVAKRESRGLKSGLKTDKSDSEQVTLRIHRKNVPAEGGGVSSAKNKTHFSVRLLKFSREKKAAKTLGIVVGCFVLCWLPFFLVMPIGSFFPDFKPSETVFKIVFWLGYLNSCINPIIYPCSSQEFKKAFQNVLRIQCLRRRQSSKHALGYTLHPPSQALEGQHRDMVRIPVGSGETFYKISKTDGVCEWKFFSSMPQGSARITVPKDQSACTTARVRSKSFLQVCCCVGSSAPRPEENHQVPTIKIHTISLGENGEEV
Summary of the method: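 Rat cortical membranes pretreated with chlorethyl clonidine; competitive radioligand displacement, 1 h. Filter-based scintillation counting. Primary screen in duplicate at 25 uM, actives followed in concentration series.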

[3] = system: rat Adrenergic, Alpha 1B Receptor (Adra1B), gene 24173; experiment: NVS_GPCR_rAdra1B: NovaScreen (NVS) G Protein-Coupled Receptor Assay for rat Adrenergic, Alpha 1B Receptor (Adra1B) (AID 2283297)
Protocol: NVS_GPCR_rAdra1B is a biochemical, single-readout assay that uses extracted gene-proteins from Rat liver membranes in a tissue-based cell-free assay. Measurements were taken 1 hour after chemical dosing in a 48-well plate.NVS_GPCR_rAdra1B is one of one assay component(s) measured or calculated from the NVS_GPCR_rAdra1B assay. It is designed to make measurements of radioligand binding, a form of binding reporter, as detected with scintillation counting signals by Filter-based radiodetection technology.Data from the assay component NVS_GPCR_rAdra1B was analyzed into 1 assay endpoint. This assay endpoint, NVS_GPCR_rAdra1B, was analyzed in the positive analysis fitting direction relative to DMSO as the negative control and baseline of activity. Using a type of binding reporter, loss-of-signal activity can be used to understand changes in the binding as they relate to the gene Adra1b. Furthermore, this assay endpoint can be referred to as a primary readout, because the performed assay has only produced 1 assay endpoint. To generalize the intended target to other relatable targets, this assay endpoint is annotated to the gpcr intended target family, where the subfamily is rhodopsin-like receptor. […]

[4] = target: rat Adrenergic Receptor, Beta (Adrb), Non-selective Binding, Adrb1 (gene 24925) (UniProt P18090); experiment: NVS_GPCR_rAdrb_NonSelective: NovaScreen (NVS) G Protein-Coupled Receptor Assay for rat Adrenergic Receptor, Beta (Adrb), Non-selective Binding (AID 2283298)
Chain of rat Adrenergic Receptor, Beta (Adrb), Non-selective Binding, Adrb1 (gene 24925) (P18090 whole entry, looked up): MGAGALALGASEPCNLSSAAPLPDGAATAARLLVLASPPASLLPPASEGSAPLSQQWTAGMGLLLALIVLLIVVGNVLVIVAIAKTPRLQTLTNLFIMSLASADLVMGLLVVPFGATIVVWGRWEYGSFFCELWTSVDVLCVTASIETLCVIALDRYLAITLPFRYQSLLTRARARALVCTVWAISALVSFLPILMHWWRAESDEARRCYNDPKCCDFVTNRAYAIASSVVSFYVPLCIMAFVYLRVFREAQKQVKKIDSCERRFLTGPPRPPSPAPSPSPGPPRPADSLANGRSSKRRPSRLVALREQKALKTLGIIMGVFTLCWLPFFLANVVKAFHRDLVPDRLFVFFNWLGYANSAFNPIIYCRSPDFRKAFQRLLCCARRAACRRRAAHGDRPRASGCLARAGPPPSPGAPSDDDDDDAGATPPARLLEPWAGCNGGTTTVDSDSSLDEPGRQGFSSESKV
Summary of the method: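 Non-selective beta-adrenergic radioligand binding in rat cortical membranes, 1 h incubation, filter-based scintillation read-out. Primary screen 25 uM in duplicate; hits retested in concentration-response up to 50 uM, DMSO baseline.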

S=C1NCCN1
outcome [1]: inactive

CSC1=N[C@@](C)(c2ccccc2)C(=O)N1Nc1ccccc1
outcome [2]: inactive

C[Si](Cn1cncn1)(c1ccc(F)cc1)c1ccc(F)cc1
AC50 [2]: 16.9 µM (active)
AC50 [3]: 19.1 µM (active)

CC[C@H](C)[C@H]1O[C@]2(C=C[C@@H]1C)C[C@@H]1C[C@@H](C/C=C(\C)[C@@H](O[C@H]3C[C@H](OC)[C@@H](O[C@H]4C[C@H](OC)[C@@H](NC)[C@H](C)O4)[C@H](C)O3)[C@@H](C)/C=C/C=C3\CO[C@@H]4[C@H](O)C(C)=C[C@@H](C(=O)O1)[C@]34O)O2
AC50 [3]: 33.1 µM (active)
outcome [4]: inactive

FC(F)C(F)(F)OCC(Cn1cncn1)c1ccc(Cl)cc1Cl (configuration not stated)
outcome [4]: inactive
